Structures can show the parent of a compound that is named as a salt.
Each compound was assayed on thyroid hormone receptor (endogenous TRα and TRβ). Conditions: read-out: Average AC50 (uM) GH3-TRE-Antag, antagonist mode, 1 nM T3, no GH3 cytotoxicity hit.
Parameters: species or system GH3-TRE-Luc (rat pituitary); GH3-TRE-Luc luciferase reporter, antagonist mode against 1 nM T3, loss of signal, qHTS
For `ClC1C(Cl)C(Cl)C(Cl)C(Cl)C1Cl` (stereo not drawn) [alpha-1,2,3,4,5,6-Hexachlorocyclohexane], the AC50 was 26.5 µM. Compound `CC[C@@H]1/C=C(\C)C[C@H](C)C[C@H](OC)[C@H]2O[C@@](O)(C(=O)C(=O)N3CCCC[C@H]3C(=O)O[C@H](/C(C)=C/[C@@H]3CC[C@H](Cl)[C@H](OC)C3)[C@H](C)[C@@H](O)CC1=O)[C@H](C)C[C@@H]2OC` [Pimecrolimus] has an AC50 of 16 µM. For `CCCCCCCCCCCCCCCCCCCCCC(=O)Nc1ccn([C@@H]2O[C@H](CO)[C@@H](O)[C@@H]2O)c(=O)n1` [Enocitabine], the AC50 was 17.3 µM. `CCCN(CCC)C(=O)Cc1c(-c2ccc(Cl)cc2)nc2ccc(Cl)cn12` [Alpidem] gave an AC50 of 25.1 µM. Compound `Cc1cc(Nc2ccccc2C(=O)O)ccc1Cl` [2-[(4-Chloro-3-methylphenyl)amino]benzoic acid] has an AC50 of 16.1 µM. In the case of `Cc1occc1SSc1ccoc1C` [Bis(2-methyl-3-furyl)disulfide], the AC50 is reported as 65.9 µM. Compound `Cc1c(Nc2ncccc2C(=O)O)cccc1C(F)(F)F` [Flunixin meglumine] has an AC50 of 2.85 µM. For `CCCCOC(=O)c1ccc(O)cc1` [Butylparaben], the AC50 was > 50 µM. `c1cnc2cc3c(cc2n1)[C@@H]1CNC[C@H]3C1` [Varenicline dihydrochloride] showed an AC50 of 63.5 µM. `Cc1cc(O)c2c(O)c3c(O)cccc3cc2c1` [Chrysarobin] showed an AC50 of 28.1 µM. In the case of `C/C=C(/CC[C@@H](C)[C@H]1CC[C@H]2C3=CC[C@H]4[C@H](C)[C@@H](O)CC[C@]4(C)[C@H]3CC[C@]12C)C(C)C` [Sitosterol alpha1], the AC50 is reported as 40.6 µM.

Reference: PMC6792352, “Limited Chemical Structural Diversity Found to Modulate Thyroid Hormone Receptor in the Tox21 Chemical Library” (Environmental Health Perspectives, 2019)
